The values that follow come from PubChem BioAssay (NCI).

Among the test systems are NCI-H23 lung; NCI-H226 lung; NCI-H322M lung; HOP-62 NSCLC; NCI-H460 lung; HOP-92 NSCLC; NCI-H522 lung; A549/ATCC NSCLC; 786-0 renal; COLO 205 colon; DU-145 prostate; K-562 leukemia; MALME-3M melanoma; MDA-MB-231 breast; RXF 393 renal; SF-268 CNS; SF-295 CNS; SF-539 CNS; UACC-257 melanoma; M14 melanoma.
Common to all, as to test: NCI-60 one-dose screen, 48 h (100 = growth as untreated, 0 = no growth, -100 = all killed)
Common to all, as to settings: 10 µM unless noted

“And” between values parts separate entries of the source, which are not always exact repeats. Equal values may be shown once. About 83,000 compounds went through this panel and 20% of them were active in at least one assay; those are over-represented in the sample as a whole.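 A percent growth of 40 corresponds to 60% growth inhibition; 0 means no net growth; -100 means all cells died. Active threshold: below 10.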 The source made the active and inactive calls.

With `Cc1cc(N(CCCl)CCCl)ccc1C=Nc1ccc(-c2csc(-c3ccccc3)n2)cc1`, the growth is 66.6% (inactive) in the experiment on NCI-H23 lung; 58.5% (inactive) with NCI-H226 lung; 117% (inactive) in the experiment with NCI-H322M lung; 79.3% (inactive) in the experiment on HOP-62 NSCLC; 33.1% (inactive) in the experiment on NCI-H460 lung; 59.4% (inactive) in the experiment with HOP-92 NSCLC. Besides, the growth in the experiment with NCI-H522 lung was 102% (inactive); in the experiment with A549/ATCC NSCLC, 67.2% (inactive); in the experiment with 786-0 renal it was 59.2% (inactive); in the experiment with COLO 205 colon it was 88.9% (inactive); with DU-145 prostate, 68.3% (inactive); with K-562 leukemia it was 80.4% (inactive). Also, the growth with MALME-3M melanoma was 115% (inactive); in the experiment on MDA-MB-231 breast, 90.3% (inactive); in the experiment on RXF 393 renal, 90.1% (inactive); in the experiment with SF-268 CNS, 66.7% (inactive); with SF-295 CNS, 66.2% (inactive); in the experiment with SF-539 CNS, 74.4% (inactive). Besides, the growth is 86.5% (inactive) in the experiment on UACC-257 melanoma and 92.6% (inactive) with M14 melanoma.

`Cc1cc(Br)c([N+](=O)[O-])cc1[N+](=O)[O-]`: the growth was 98.6% (inactive) in the experiment on NCI-H23 lung; 95.5% (inactive) in the experiment with NCI-H226 lung; 132% (inactive) in the experiment on NCI-H322M lung; 100% (inactive) with HOP-62 NSCLC; 97.5% (inactive) with NCI-H460 lung; 134% (inactive) in the experiment with HOP-92 NSCLC. In addition, the growth with NCI-H522 lung was -28% (active); in the experiment with A549/ATCC NSCLC, 101% (inactive); in the experiment on 786-0 renal, 103% (inactive); with COLO 205 colon, 72.9% (inactive); with DU-145 prostate it was 89.4% (inactive); in the experiment with K-562 leukemia it was 75% (inactive). The growth is 128% (inactive) with MALME-3M melanoma; 97.8% (inactive) in the experiment with MDA-MB-231 breast; 103% (inactive) in the experiment with RXF 393 renal; 97.2% (inactive) in the experiment on SF-268 CNS; 114% (inactive) in the experiment with SF-295 CNS; 97.9% (inactive) in the experiment on SF-539 CNS. Further, the growth with UACC-257 melanoma was 98.7% (inactive); in the experiment with M14 melanoma, 96.2% (inactive).

`Nc1cccnc1`: the growth in the experiment on NCI-H23 lung is 109% (inactive); in the experiment with NCI-H226 lung, 107% (inactive); in the experiment on NCI-H322M lung it was 105% (inactive); in the experiment on HOP-62 NSCLC, 104% (inactive); in the experiment on NCI-H460 lung, 115% (inactive); in the experiment with HOP-92 NSCLC, 101% (inactive). The growth was 91.6% (inactive) in the experiment with NCI-H522 lung; 106% (inactive) in the experiment with A549/ATCC NSCLC; 109% (inactive) in the experiment on 786-0 renal; 115% (inactive) in the experiment with COLO 205 colon; 125% (inactive) in the experiment on DU-145 prostate; 105% (inactive) in the experiment on K-562 leukemia. The growth with MALME-3M melanoma is 120% (inactive); with MDA-MB-231 breast, 110% (inactive); in the experiment on RXF 393 renal, 126% (inactive); with SF-268 CNS it was 108% (inactive); in the experiment with SF-295 CNS it was 122% (inactive); with SF-539 CNS it was 113% (inactive). The results for the growth with UACC-257 melanoma and with M14 melanoma were 82.9% (inactive) and 113% (inactive), respectively.

`Cc1cc(N(CCCl)CCCl)ccc1/C=N\NC(=O)c1cccnc1`: the growth was 66.1% (inactive) and 73.8% (inactive) in the experiment on NCI-H23 lung; -36.1% (active) and 11.8% (inactive) in the experiment on NCI-H226 lung; 108% (inactive) and 97.9% (inactive) in the experiment with NCI-H322M lung; 80.4% (inactive) and 87.5% (inactive) in the experiment with HOP-62 NSCLC; 21.2% (inactive) and 28.7% (inactive) in the experiment on NCI-H460 lung; 88.9% (inactive) and 94.3% (inactive) with HOP-92 NSCLC. Besides, the growth in the experiment with NCI-H522 lung is 82.3% (inactive) and 105% (inactive); in the experiment on A549/ATCC NSCLC, 73.5% (inactive) and 82.5% (inactive); in the experiment with 786-0 renal, 81.1% (inactive) and 84% (inactive); in the experiment with COLO 205 colon, 94.1% (inactive) and 102% (inactive); with DU-145 prostate it was 75.6% (inactive) and 75.4% (inactive); with K-562 leukemia, 85.2% (inactive) and 91.8% (inactive). Moreover, the growth was 107% (inactive) with MALME-3M melanoma; 112% (inactive) and 94.5% (inactive) with MDA-MB-231 breast; 100% (inactive) and 85.6% (inactive) in the experiment with RXF 393 renal; 80.4% (inactive) and 72.5% (inactive) in the experiment with SF-268 CNS; 49.6% (inactive) in the experiment with SF-295 CNS; 54.2% (inactive) and 73.7% (inactive) in the experiment with SF-539 CNS. Moreover, the growth in the experiment on UACC-257 melanoma was 84.9% (inactive) and 88.6% (inactive); in the experiment on M14 melanoma it was 96% (inactive) and 92.1% (inactive).

Turning to `COc1ccc(N(CC(=O)NCCC[Te]c2ccccc2)C(=O)c2ccccc2)cc1`, the growth in the experiment on NCI-H23 lung is 0.588% (active); in the experiment on NCI-H226 lung it was 52.7% (inactive); in the experiment with NCI-H322M lung, 4.82% (active); in the experiment with HOP-62 NSCLC, 15.8% (inactive); with NCI-H460 lung it was -1.52% (active); in the experiment on HOP-92 NSCLC, -9.19% (active). Also, the growth is -9.72% (active) in the experiment on NCI-H522 lung; 2.78% (active) in the experiment with A549/ATCC NSCLC; 75.3% (inactive) with 786-0 renal; 89.2% (inactive) with COLO 205 colon; 66.6% (inactive) in the experiment on DU-145 prostate; 56.1% (inactive) with K-562 leukemia. Besides, the growth is 129% (inactive) in the experiment with MALME-3M melanoma; 14.2% (inactive) with MDA-MB-231 breast; 133% (inactive) in the experiment on RXF 393 renal; 39.2% (inactive) with SF-268 CNS; -7.61% (active) in the experiment on SF-295 CNS; 31.4% (inactive) in the experiment with SF-539 CNS. In addition, the growth is 95.4% (inactive) in the experiment with UACC-257 melanoma and 32.1% (inactive) with M14 melanoma.

Regarding `Cc1ccc(N2CCN(CCC#N)CC2)cc1`, the growth in the experiment on NCI-H23 lung was 100% (inactive); with NCI-H226 lung it was 92.1% (inactive); with NCI-H322M lung, 75.2% (inactive); in the experiment on HOP-62 NSCLC, 93.6% (inactive); with NCI-H460 lung it was 97.7% (inactive); in the experiment with HOP-92 NSCLC, 98.4% (inactive). In addition, the growth in the experiment on NCI-H522 lung is 84.6% (inactive); with A549/ATCC NSCLC, 88.5% (inactive); in the experiment with 786-0 renal, 100% (inactive); in the experiment with COLO 205 colon, 93.7% (inactive); in the experiment with DU-145 prostate, 101% (inactive); in the experiment on K-562 leukemia it was 110% (inactive). The growth with MALME-3M melanoma is 70.1% (inactive); in the experiment with MDA-MB-231 breast, 107% (inactive); in the experiment with RXF 393 renal it was 88% (inactive); with SF-268 CNS, 105% (inactive); with SF-295 CNS, 105% (inactive); in the experiment with SF-539 CNS, 79.1% (inactive). The growth is 84.5% (inactive) in the experiment on UACC-257 melanoma and 98.6% (inactive) with M14 melanoma.

In the case of `CN1CCN(c2ccc(Cl)cc2)CC1`, the growth is 73.6% (inactive) in the experiment on NCI-H23 lung; 93.8% (inactive) in the experiment on NCI-H226 lung; 94.2% (inactive) in the experiment on NCI-H322M lung; 93.1% (inactive) with HOP-62 NSCLC; 44.6% (inactive) with NCI-H460 lung; 93.7% (inactive) in the experiment on HOP-92 NSCLC. The growth was 44.3% (inactive) with NCI-H522 lung; 69.1% (inactive) in the experiment on A549/ATCC NSCLC; 104% (inactive) in the experiment on 786-0 renal; 89.8% (inactive) in the experiment on COLO 205 colon; 6.91% (active) in the experiment on DU-145 prostate; 70.3% (inactive) in the experiment with K-562 leukemia. Further, the growth in the experiment with MALME-3M melanoma is 126% (inactive); in the experiment with MDA-MB-231 breast, 105% (inactive); with RXF 393 renal it was 66.9% (inactive); with SF-268 CNS it was 88.5% (inactive); in the experiment on SF-295 CNS, 57% (inactive); in the experiment with SF-539 CNS, 97.2% (inactive). Further, the values for the growth in the experiment on UACC-257 melanoma and with M14 melanoma were 84.4% (inactive) and 101% (inactive), respectively.
